# Data reported in PubChem BioAssay (NCATS).
# Calls of active or inactive are those of the source. Calls follow the shape of the dose curve; as a rule, active = well fitted curve in the direction sought with a large enough effect; inconclusive = small, poorly fitted or top-dose-only effect, or another doubt; inactive = no such curve, though single readings can be large or run the other way.
# Target: Alpha-galactosidase (Coffea arabica) (UniProt Q42656)
# Experiment: Counterscreen for Glucocerebrosidase Inhibitors: qHTS Assay for Coffee Bean alpha-Galactosidase at pH 4.5 (AID 957);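 also: plate controls were enzyme alone for no effect and no enzyme for full effect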
# Details: purified coffee bean alpha-galactosidase, fluorogenic substrate; series mostly up to 76.9 µM; activity change, negative = inhibition: at the top concentration
# Text: NIH Chemical Genomics Center [NCGC]
# NIH Molecular Libraries Screening Centers Network [MLSCN]
# PI Name: Zheng, Wei [NIH]
# Alpha-galactosidase is a homodimeric glycoprotein that hydrolyzes the terminal alpha-galactosyl moieties from glycolipids and glycoproteins. Deficiency of this enzyme results in Fabry Disease with progressive accumulation of globotriaosylceramide and other glycosphingolipids in vascular endothelial cells that causes renal failure, myocardial infarction and stroke, and premature death in patients. It has reported that the improper folding and trafficking of alpha-galactosidase resulted from the genetic mutations may account for a significant numbers of Fabry patients. […] We optimized this coffee bean alpha-galactosidase assay in 1536-well plate format as a counter-screen assay for identifying the selective small molecule inhibitors of other lysosomal enzymes.
# NCGC Assay Protocol Summary:
# This is a fluorogenic enzyme assay with 4-Methylumbelliferyl alpha-D-galactopyranoside as the substrate and green coffee bean […] (from Sigma-Aldrich) as the enzyme preparation. Upon the hydrolysis of this fluorogenic substrate, the resulting product, […]. 4-Methyllumbelliferone, can be excited at 365 nm and emits at 440 nm which can be detected by a standard fluorescence plate reader. Data were normalized to the controls for basal activity (without enzyme) and 100% activity (with enzyme). In the AC50 values were determined from concentration-response data modeled with the standard Hill equation.
# Assay buffer: 50 mM citric acid, 0.005% Tween-20, pH 4.5. (pH 5.9 is an optimal condition for this enzyme assay. This assay in pH 4.5 is used for comparison the inhibitor activities with the human alpha-galactosidase assay)
# 1536-well assay protocol for the coffee bean alpha-galactosidase:
# (1) Add 2 ul/well of enzyme (2 nM final)
# (2) Add 23 nL compounds in DMSO solution. The final titration was 0.7 nM to 77 uM.
# (3) Add 1 ul of substrate (80 uM final)
# (4) Incubate at room temperature for 20 min.
# (5) Add 2 ul stop solution (1M NaOH and 1M Glycine mixture, pH 10)
# (6) Detect the assay plate in a ViewLux plate reader (PerkinElmer) with Ex=365 nm and Em=440nm.
# Keywords: Alpha-galactosidase, Fabry Disease, pharmacological chaperone, chaperone therapy, high throughput screening, alpha-galactosidase inhibitor, MLSMR, MLSCN, NIH Roadmap, qHTS and NCGC
# Chain of Alpha-galactosidase (Coffea arabica) (Q42656 whole entry, looked up): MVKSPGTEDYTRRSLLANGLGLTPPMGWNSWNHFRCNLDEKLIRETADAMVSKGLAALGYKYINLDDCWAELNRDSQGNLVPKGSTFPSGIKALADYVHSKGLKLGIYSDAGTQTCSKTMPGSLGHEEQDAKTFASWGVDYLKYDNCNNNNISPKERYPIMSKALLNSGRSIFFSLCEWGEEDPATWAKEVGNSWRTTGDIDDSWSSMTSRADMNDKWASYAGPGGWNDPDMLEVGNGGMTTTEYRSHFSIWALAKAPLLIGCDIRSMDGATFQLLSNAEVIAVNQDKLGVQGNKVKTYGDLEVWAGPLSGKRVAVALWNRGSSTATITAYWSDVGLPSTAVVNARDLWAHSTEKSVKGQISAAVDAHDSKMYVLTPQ
Structure (SMILES),"activity change, negative = inhibition",outcome
N[C@H](Cc1ccc(Cl)cc1)C(=O)O,3.93% (inactive),–
O=C(Nc1cc(C(=O)Nc2ccc(S(=O)(=O)O)cc2S(=O)(=O)O)cc(C(=O)Nc2ccc(S(=O)(=O)O)cc2S(=O)(=O)O)c1)Nc1cc(C(=O)Nc2ccc(S(=O)(=O)O)cc2S(=O)(=O)O)cc(C(=O)Nc2ccc(S(=O)(=O)O)cc2S(=O)(=O)O)c1,1.06% (inactive),–
O=c1cc(O)cc(/C=C\c2ccc(O)c(O)c2)o1,-10.9% (inactive),–
C#C[C@H](N)CCC(=O)O,-0.475% (inactive),–
CN(C)C(=O)/N=N\C(=O)N(C)C,-0.0521% (inactive),–
Nc1ncnc2c1nc(Sc1ccc(Cl)cc1)n2[C@@H]1O[C@H]2COP(=O)(O)O[C@@H]2[C@H]1O,-1.89% (inactive),–
CC[C@H](CO)NC(=O)[C@@H]1C=C2c3cccc4c3c(cn4C)C[C@@H]2N(C)C1,-5.24% (inactive),–
COC(=O)c1c(-c2cc(OC)c(OC)c(OC)c2)c2ccnc(OCc3ncccn3)c2c(=O)n1Cc1ccnc(C)c1,-2.19% (inactive),–
C[C@]1(C2CCCC2)Cc2cc(OCC(=O)O)c(Cl)c(Cl)c2C1=O,0.194% (inactive),–
COc1ccc2c(c1)c(CC(=O)N1CCOCC1)c(C)n2C(=O)c1ccc(Cl)cc1,-2.39% (inactive),–
N[C@@H]1C=CC=C(C(=O)O)C1,1.85% (inactive),–
Nc1ncnc2c1ncn2[C@@H]1O[C@@H](COP(=O)(O)OP(=O)(O)OP(=O)(O)OP(=O)(O)OC[C@@H]2O[C@@H](n3cnc4c(N)ncnc43)[C@@H](O)[C@H]2O)[C@H](O)[C@@H]1O,-1.22% (inactive),–
CC(C)NC[C@H](O)c1cc(O)cc(O)c1,-0.482% (inactive),–
C[C@H](O)[C@H](O)[C@@H]1CNc2nc(N)[nH]c(=O)c2N1,4.72% (inactive),–
CC(C)NC[C@H](O)c1ccc(NS(C)(=O)=O)cc1,-1.13% (inactive),–
C[C@@H](Cc1ccc2c(c1)OC(C(=O)O)(C(=O)O)O2)NC[C@H](O)c1cccc(Cl)c1,2.21% (inactive),–
CC(C)(C)[C@@]1(O)CCN2C[C@@H]3c4ccccc4CCc4cccc(c43)[C@@H]2C1,–,inactive
S=C(S)O[C@@H]1C[C@@H]2C[C@H]1[C@@H]1CCC[C@H]21,0.369% (inactive),–
O=C(O)C[C@@H]1CCCc2ccccc2[C@H]1O,1.85% (inactive),–
C[C@@H]1CCN=C(N)S1,-1.24% (inactive),–

Structure (SMILES),"activity change, negative = inhibition",outcome
CC(=O)[C@@H]1CC[C@@H]2[C@@H]3CC=C4C[C@H](OS(=O)(=O)O)CC[C@@]4(C)[C@H]3CC[C@]21C,-0.0748% (inactive),–
COc1cc([C@H](O)C(=O)O)ccc1O,-1.06% (inactive),–
C=C(C)[C@H]1Cc2c(ccc3c2O[C@H]2COc4cc(OC)c(OC)cc4[C@@H]2C3=O)O1,-5.47% (inactive),–
O[C@H](CN1CCN(c2cccc(Cl)c2)CC1)C(c1ccccc1)c1ccccc1,-6.68% (inactive),–
NC[C@](O)(CS(=O)(=O)O)c1ccc(Cl)cc1,-0.645% (inactive),–
O=C(O)[C@H]1CCCN(CCC=C(c2ccccc2)c2ccccc2)C1,4.32% (inactive),–
CCCCCCCCCCCCCCC/C=C\[C@H](O)[C@@H](NC(=O)CCCCCCCCCCCCC)OC (tested in a mixture with another compound),-3.02% (inactive),–
CNc1ncnc2c1ncn2[C@H]1C[C@@H](OP(=O)(O)O)[C@H](COP(=O)(O)O)O1,5.67% (inactive),–
O=C1C(SCCO)=C(SCCO)C(=O)c2ccccc21,0.0203% (inactive),–
C[C@]12CC3CC(N)(C1)C[C@@](C)(C3)C2,-2.6% (inactive),–
CO/N=C(\C(=O)N[C@@H]1C(=O)N2C(C(=O)O)=C(COC(C)=O)CS[C@@H]12)c1csc(N)n1,1.34% (inactive),–
CCOC(=O)C1=C(C)NC(C)=C(C(=O)OC)[C@H]1c1cccc(Cl)c1Cl,-3.18% (inactive),–
CC(C)(C)NC[C@H](O)COc1cccc2[nH]c(=O)[nH]c12,-0.583% (inactive),–
N#CC(=C(/N)Sc1ccccc1N)/C(C#N)=C(/N)Sc1ccccc1N,-3.74% (inactive),–
COc1cc2c(cc1O)CC[C@@H]1[C@@H]2CC[C@@]2(C)[C@H](O)CC[C@H]12,-1.12% (inactive),–
CCn1ccnc1C[C@@H]1COc2ccccc2O1,-0.846% (inactive),–
O=c1[nH]c(=O)n([C@H]2C[C@H](O)[C@H](CO)O2)cc1/C=C\Br,-1.41% (inactive),–
N[C@H](Cc1cccc(-c2ccccc2CP(=O)(O)O)c1)C(=O)O,4.06% (inactive),–
C[C@@](N)(Cc1ccc(O)c(O)c1)C(=O)O,2.02% (inactive),–
NC(=O)c1cc[n+](CC2=C(C(=O)O)N3C(=O)[C@@H](NC(=O)[C@H](c4ccccc4)S(=O)(=O)[O-])[C@@H]3SC2)cc1,-0.457% (inactive),–
